From PubChem BioAssay (EPA / NIEHS) come the findings set out here.

Active and inactive are the calls of the source. The calls were made as follows: active = hit-call score of the fitted dose curve at least 0.9, where 1 is the maximum; inactive = score below 0.9.

The term AC50 denotes the midpoint of the concentration-response curve, whichever way the signal moves.

Test [1] is described as follows: CEETOX_H295R_PROG: CeeTox H295R High-throughput Steroidogenesis Assay for Progesterone (PROG) (AID 2283442).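 As to AC50: human H295R adrenal cells primed with 10 µM forskolin before dosing; progesterone secreted into medium by H295R cells measured by HPLC-MS/MS.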 Conditions: actives raise or lower the signal. The procedure, abridged: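 Steps: seed H295R cells and let them adhere overnight; prime 48 h with 10 uM forskolin; dose with compound in DMSO at 0.1% final for 48 h; extract medium steroids with MTBE; measure progesterone by LC-MS/MS. MTT viability was run in the same wells.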

Read-out in test [2]: Tumor necrosis factor receptor superfamily member 6 (Homo sapiens) (UniProt P25445)
The experiment in a line: LTEA_HepaRG_FAS: Life Technologies and Expression Analysis (LTEA) Assay for Fas cell surface death receptor (FAS) using HepaRG (AID 2283447). Conditions: mRNA level, 48 h; actives raise or lower the signal. The procedure, abridged: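 FAS transcript level was measured by TaqMan qRT-PCR against three housekeeping genes after 48 h chemical exposure. Cells were HepaRG, 0.5% DMSO vehicle, with a top concentration of 100 uM and half-log dilutions over eight points, in duplicate.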

Read-out in test [3]: Fatty acid synthase (Homo sapiens) (UniProt P49327)
The experiment in a line: LTEA_HepaRG_FASN: Life Technologies and Expression Analysis (LTEA) Assay for Fatty Acid Synthase (FASN) using HepaRG (AID 2283448). Conditions: mRNA level, 48 h; actives raise or lower the signal. Put shortly:
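FASN expression changes, up or down relative to 0.5% DMSO, were measured by qRT-PCR in human HepaRG cells after 48 h treatment with chemicals at eight concentrations (half-log steps from 100 uM).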

Read-out in test [4]: Cyclin D2 (CCND2), CCND2 (gene 894)
The experiment in a line: LTEA_HepaRG_CCND2: Life Technologies and Expression Analysis (LTEA) Assay for Cyclin D2 (CCND2) using HepaRG (AID 2283449). Conditions: mRNA level, 48 h; actives raise or lower the signal. The procedure, abridged:
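Read-out is CCND2 mRNA level measured by qRT-PCR in human HepaRG liver cells and normalised to three housekeeping genes. Chemicals were applied for 48 h at up to 100 uM, with gain or loss fitted relative to 0.5% DMSO.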

Read-out in test [5]: Cyclin Dependent Kinase Inhibitor 1A (CDKN1A), CDKN1A (gene 1026)
The experiment in a line: LTEA_HepaRG_CDKN1A: Life Technologies and Expression Analysis (LTEA) Assay for Cyclin Dependent Kinase Inhibitor 1A (CDKN1A) using HepaRG (AID 2283450). Conditions: mRNA level, 48 h; actives raise or lower the signal. Put shortly:
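Read-out is CDKN1A mRNA by TaqMan qRT-PCR, normalized to three housekeeping genes and fitted in both directions against the DMSO baseline. Human HepaRG cells were treated 48 h with test chemicals up to 100 uM in half-log steps, 0.5% DMSO.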

Read-out in test [6]: Cyclin D1 (CCND1), CCND1 (gene 595)
The experiment in a line: LTEA_HepaRG_CCND1: Life Technologies and Expression Analysis (LTEA) Assay for Cyclin D1 (CCND1) using HepaRG (AID 2283451). Conditions: mRNA level, 48 h; actives raise or lower the signal. The procedure, abridged:
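HepaRG plated 48 h, medium switched to serum-free induction medium, chemicals added in duplicate (top 100 uM, half-log steps, 0.5% DMSO) for 48 h, cells lysed, RNA measured by TaqMan qRT-PCR.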

Read-out in test [7]: catalase (CAT), CAT (gene 847)
Put plainly: LTEA_HepaRG_CAT: Life Technologies and Expression Analysis (LTEA) Assay for catalase (CAT) using HepaRG (AID 2283452). Conditions: mRNA level, 48 h; actives raise or lower the signal. The procedure, abridged: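 Expression of CAT was quantified by TaqMan qRT-PCR with ACTB/GAPDH/POLR2A normalization after 48 h chemical exposure of HepaRG. Eight-point half-log series, top 100 uM, in 0.5% DMSO; gain or loss fitted against vehicle.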

Read-out in test [8]: flavin-containing dimethylaniline monooxygenases 3 (FMO3), FMO3 (gene 2328)
The experiment in a line: LTEA_HepaRG_FMO3: Life Technologies and Expression Analysis (LTEA) Assay for flavin-containing dimethylaniline monooxygenases 3 (FMO3) using HepaRG (AID 2283453). Conditions: mRNA level, 48 h; actives raise or lower the signal. Put shortly:
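Differentiated HepaRG cells in serum-free induction medium, exposed 48 h in duplicate to 8 half-log concentrations up to 100 uM in 0.5% DMSO. FMO3 mRNA by qRT-PCR, normalized to ACTB, GAPDH, POLR2A; bidirectional fit vs DMSO.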

Read-out in test [9]: Cytochrome P450 (CYP1A1), CYP1A1 (gene 1543)
The experiment in a line: LTEA_HepaRG_CYP1A1: Life Technologies and Expression Analysis (LTEA) Assay for Cytochrome P450 (CYP1A1) using HepaRG (AID 2283454). Conditions: mRNA level, 48 h; actives raise or lower the signal. Put shortly:
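HepaRG, 48 h post-plating switched to serum-free induction medium; 8-pt conc-response (top 100 uM, half-log, 0.5% DMSO), duplicates, 48 h. Lysis in RLT, TaqMan qRT-PCR for CYP1A1; gain or loss vs DMSO.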

Read-out in test [10]: CFLAR gene, CFLAR (gene 8837)
Put plainly: LTEA_HepaRG_CFLAR: Life Technologies and Expression Analysis (LTEA) Assay for CFLAR gene using HepaRG (AID 2283455). Conditions: mRNA level, 48 h; actives raise or lower the signal. Put shortly: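 HepaRG, 48 h exposure, 8-pt conc-response (100 uM top, half-log), 0.5% DMSO vehicle, duplicates. CFLAR expression by qRT-PCR; ACTB/GAPDH/POLR2A normalization; gain or loss fit vs DMSO baseline.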

Read-out in test [11]: Forkhead box O1 (FOXO1), FOXO1 (gene 2308)
Put plainly: LTEA_HepaRG_FOXO1: Life Technologies and Expression Analysis (LTEA) Assay for Forkhead box O1 (FOXO1) using HepaRG (AID 2283456). Conditions: mRNA level, 48 h; actives raise or lower the signal. Put shortly:
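Readout is FOXO1 transcript level by multiplexed qRT-PCR against three housekeeping genes, curve-fitted in both directions relative to 0.5% DMSO vehicle. Human HepaRG cultures received chemicals for 48 h, up to 100 uM in half-log steps.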

Read-out in test [12]: growth arrest and DNA damage 45 (GADD45A), GADD45A (gene 1647)
The experiment in a line: LTEA_HepaRG_GADD45A: Life Technologies and Expression Analysis (LTEA) Assay for growth arrest and DNA damage 45 (GADD45A) using HepaRG (AID 2283458). Conditions: mRNA level, 48 h; actives raise or lower the signal. Put shortly:
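Cells plated and cultured 48 h, switched to serum-free induction medium, then dosed for 48 h (100 uM top, half-log dilutions, 0.5% DMSO). RNA was isolated and transcript measured by Fluidigm qRT-PCR.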

Read-out in test [13]: Forkhead box O3 (FOXO3), FOXO3 (gene 2309)
The experiment in a line: LTEA_HepaRG_FOXO3: Life Technologies and Expression Analysis (LTEA) Assay for Forkhead box O3 (FOXO3) using HepaRG (AID 2283459). Conditions: mRNA level, 48 h; actives raise or lower the signal. The procedure, abridged:
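HepaRG, 48 h post-dose; 8 conc., half-log from 100 uM, 0.5% DMSO, duplicates; serum-free induction medium. Readout: FOXO3 mRNA, TaqMan qRT-PCR, housekeeping-normalized. Bidirectional curve fit vs DMSO baseline.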

Read-out in test [14]: ABC Transporter (ABCB1), ABCB1 (gene 5243)
The experiment in a line: LTEA_HepaRG_ABCB1: Life Technologies and Expression Analysis (LTEA) Assay for ABC Transporter (ABCB1) using HepaRG (AID 2283460). Conditions: mRNA level, 48 h; actives raise or lower the signal. The procedure, abridged:
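Expression of ABCB1 was quantified by qRT-PCR against three housekeeping genes after human HepaRG cultures received test chemicals for 48 hours. Concentrations spanned eight half-log steps topping at 100 uM in 0.5% DMSO; gain or loss of signal was fitted relative to vehicle.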

Read-out in test [15]: growth arrest and DNA damage 45 (GADD45B), GADD45B (gene 4616)
The experiment in a line: LTEA_HepaRG_GADD45B: Life Technologies and Expression Analysis (LTEA) Assay for growth arrest and DNA damage 45 (GADD45B) using HepaRG (AID 2283461). Conditions: mRNA level, 48 h; actives raise or lower the signal. The procedure, abridged:
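HepaRG, ~100,000 cells/well, 48 h plating; serum-free induction medium; cpd 100 uM top, half-log x8, 0.5% DMSO, duplicate, 48 h; lysis in RLT, RNA isolation, qRT-PCR; norm ACTB/GAPDH/POLR2A; bidirectional fit vs DMSO.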

Read-out in test [16]: ABC Transporter (ABCC3), ABCC3 (gene 8714)
Put plainly: LTEA_HepaRG_ABCC3: Life Technologies and Expression Analysis (LTEA) Assay for ABC Transporter (ABCC3) using HepaRG (AID 2283462). Conditions: mRNA level, 48 h; actives raise or lower the signal. The procedure, abridged:
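Human HepaRG, 48 h dosing, 8-pt half-log series from 100 uM, 0.5% DMSO vehicle, duplicates. ABCC3 mRNA by TaqMan qRT-PCR, housekeeping-normalized; bidirectional curve fit vs DMSO.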

Read-out in test [17]: ABC Transporter (ABCB11), ABCB11 (gene 8647)
Put plainly: LTEA_HepaRG_ABCB11: Life Technologies and Expression Analysis (LTEA) Assay for ABC Transporter (ABCB11) using HepaRG (AID 2283463). Conditions: mRNA level, 48 h; actives raise or lower the signal. Put shortly:
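ABCB11 transcript levels are read by Fluidigm TaqMan qRT-PCR after 48 h chemical treatment of human HepaRG cells. Concentrations span 100 uM downward in half-log steps with 0.5% DMSO; gain or loss is fitted against DMSO controls.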

Read-out in test [18]: ABC Transporter (ABCC2), ABCC2 (gene 1244)
Put plainly: LTEA_HepaRG_ABCC2: Life Technologies and Expression Analysis (LTEA) Assay for ABC Transporter (ABCC2) using HepaRG (AID 2283464). Conditions: mRNA level, 48 h; actives raise or lower the signal. The procedure, abridged: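 HepaRG, 48 h post-plating; serum-free induction medium; cpd 8-pt, 100 uM top, half-log, 0.5% DMSO, duplicate, 48 h. Readout: ABCC2 mRNA by qRT-PCR, norm. ACTB/GAPDH/POLR2A. Bidirectional fit vs DMSO baseline.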

Read-out in test [19]: Broad substrate specificity ATP-binding cassette transporter ABCG2 (Homo sapiens) (UniProt Q9UNQ0)
The experiment in a line: LTEA_HepaRG_ABCG2: Life Technologies and Expression Analysis (LTEA) Assay for ABC Transporter (ABCG2) using HepaRG (AID 2283465). Conditions: mRNA level, 48 h; actives raise or lower the signal. Put shortly: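 Read-out is ABCG2 mRNA induction or loss quantified by qRT-PCR after 48 h chemical treatment of human HepaRG cells, normalized to three housekeeping genes. Concentrations reached 100 uM top in half-log steps; fitting was bidirectional against 0.5% DMSO.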

Sequence of Fatty acid synthase (Homo sapiens) (P49327 whole entry, looked up): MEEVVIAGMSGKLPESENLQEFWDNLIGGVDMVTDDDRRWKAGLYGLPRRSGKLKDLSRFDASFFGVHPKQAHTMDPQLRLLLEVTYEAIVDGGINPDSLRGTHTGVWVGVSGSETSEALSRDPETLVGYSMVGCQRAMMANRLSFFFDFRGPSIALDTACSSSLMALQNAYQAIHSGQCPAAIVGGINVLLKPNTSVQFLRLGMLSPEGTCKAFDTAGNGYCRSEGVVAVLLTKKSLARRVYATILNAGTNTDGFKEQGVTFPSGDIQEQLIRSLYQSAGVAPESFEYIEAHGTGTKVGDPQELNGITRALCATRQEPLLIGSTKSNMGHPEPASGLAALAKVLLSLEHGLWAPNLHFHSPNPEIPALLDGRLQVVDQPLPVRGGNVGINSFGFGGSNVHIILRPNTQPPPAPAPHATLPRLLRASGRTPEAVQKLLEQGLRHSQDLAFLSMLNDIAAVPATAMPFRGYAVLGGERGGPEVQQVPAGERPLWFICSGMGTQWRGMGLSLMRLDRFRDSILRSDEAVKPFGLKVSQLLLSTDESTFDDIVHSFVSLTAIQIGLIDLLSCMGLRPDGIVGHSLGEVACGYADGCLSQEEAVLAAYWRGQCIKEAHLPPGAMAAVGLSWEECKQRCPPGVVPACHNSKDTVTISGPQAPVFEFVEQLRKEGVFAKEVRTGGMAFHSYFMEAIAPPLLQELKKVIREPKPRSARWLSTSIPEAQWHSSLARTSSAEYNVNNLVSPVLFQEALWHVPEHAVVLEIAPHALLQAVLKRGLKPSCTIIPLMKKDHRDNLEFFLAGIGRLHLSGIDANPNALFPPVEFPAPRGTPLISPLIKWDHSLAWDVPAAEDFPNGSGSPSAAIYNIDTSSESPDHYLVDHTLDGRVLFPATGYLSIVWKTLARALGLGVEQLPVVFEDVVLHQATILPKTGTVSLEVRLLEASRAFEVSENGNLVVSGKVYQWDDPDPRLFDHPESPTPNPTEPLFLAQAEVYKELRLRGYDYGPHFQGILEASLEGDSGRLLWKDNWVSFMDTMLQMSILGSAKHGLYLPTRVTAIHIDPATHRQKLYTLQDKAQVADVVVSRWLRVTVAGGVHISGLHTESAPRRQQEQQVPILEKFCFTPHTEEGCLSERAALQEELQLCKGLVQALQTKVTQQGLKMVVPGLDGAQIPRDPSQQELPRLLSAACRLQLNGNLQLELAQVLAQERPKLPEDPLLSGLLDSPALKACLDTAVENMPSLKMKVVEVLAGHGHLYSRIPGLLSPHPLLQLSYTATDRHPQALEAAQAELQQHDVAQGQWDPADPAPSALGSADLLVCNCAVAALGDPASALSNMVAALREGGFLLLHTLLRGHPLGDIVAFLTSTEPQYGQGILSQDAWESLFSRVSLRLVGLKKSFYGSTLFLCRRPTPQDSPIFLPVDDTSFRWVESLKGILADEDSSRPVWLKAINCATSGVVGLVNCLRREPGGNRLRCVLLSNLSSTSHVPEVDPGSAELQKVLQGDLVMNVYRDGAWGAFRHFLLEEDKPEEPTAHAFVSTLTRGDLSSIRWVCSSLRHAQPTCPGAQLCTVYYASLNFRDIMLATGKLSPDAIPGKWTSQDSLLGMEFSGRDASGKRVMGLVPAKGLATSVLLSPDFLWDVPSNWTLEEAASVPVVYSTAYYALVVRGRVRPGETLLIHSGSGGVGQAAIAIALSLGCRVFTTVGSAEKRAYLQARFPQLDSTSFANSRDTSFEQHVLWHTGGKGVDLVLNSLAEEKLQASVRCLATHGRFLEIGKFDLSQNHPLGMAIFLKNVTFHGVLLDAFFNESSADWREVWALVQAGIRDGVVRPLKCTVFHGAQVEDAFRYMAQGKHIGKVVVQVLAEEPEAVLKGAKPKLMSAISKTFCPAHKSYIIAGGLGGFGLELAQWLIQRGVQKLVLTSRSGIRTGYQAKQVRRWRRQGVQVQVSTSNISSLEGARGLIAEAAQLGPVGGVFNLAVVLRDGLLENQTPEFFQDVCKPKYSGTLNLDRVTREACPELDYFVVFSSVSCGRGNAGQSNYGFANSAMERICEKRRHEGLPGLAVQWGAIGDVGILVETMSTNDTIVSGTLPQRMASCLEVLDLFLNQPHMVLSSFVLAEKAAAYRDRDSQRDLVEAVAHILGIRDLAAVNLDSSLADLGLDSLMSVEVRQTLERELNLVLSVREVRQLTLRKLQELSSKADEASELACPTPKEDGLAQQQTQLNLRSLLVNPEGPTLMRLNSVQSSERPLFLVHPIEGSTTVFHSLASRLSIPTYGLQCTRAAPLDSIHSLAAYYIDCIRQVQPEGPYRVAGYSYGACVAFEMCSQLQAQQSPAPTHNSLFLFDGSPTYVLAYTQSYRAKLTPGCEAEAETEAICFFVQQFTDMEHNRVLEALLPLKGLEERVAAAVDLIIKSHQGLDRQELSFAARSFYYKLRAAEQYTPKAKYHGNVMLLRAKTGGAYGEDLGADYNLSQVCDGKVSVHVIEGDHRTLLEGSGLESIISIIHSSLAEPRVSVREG
Sequence of Broad substrate specificity ATP-binding cassette transporter ABCG2 (Homo sapiens) (Q9UNQ0 whole entry, looked up): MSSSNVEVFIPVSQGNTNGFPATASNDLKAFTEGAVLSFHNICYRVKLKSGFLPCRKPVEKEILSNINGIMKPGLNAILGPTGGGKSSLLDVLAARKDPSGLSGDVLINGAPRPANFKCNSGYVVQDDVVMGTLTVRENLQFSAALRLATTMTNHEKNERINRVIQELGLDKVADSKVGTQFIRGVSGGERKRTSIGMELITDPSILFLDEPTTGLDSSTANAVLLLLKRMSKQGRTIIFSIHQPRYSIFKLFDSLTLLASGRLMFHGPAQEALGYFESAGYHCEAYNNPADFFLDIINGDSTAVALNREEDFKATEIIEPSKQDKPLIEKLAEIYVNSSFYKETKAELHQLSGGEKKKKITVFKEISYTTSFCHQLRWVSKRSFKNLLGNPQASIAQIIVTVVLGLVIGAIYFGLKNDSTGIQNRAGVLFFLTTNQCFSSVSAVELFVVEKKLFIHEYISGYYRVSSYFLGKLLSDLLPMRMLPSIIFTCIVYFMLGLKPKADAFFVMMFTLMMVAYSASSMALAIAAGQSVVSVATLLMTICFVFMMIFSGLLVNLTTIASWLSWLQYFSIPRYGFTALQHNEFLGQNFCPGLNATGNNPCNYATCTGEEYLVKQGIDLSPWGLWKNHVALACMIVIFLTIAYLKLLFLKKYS

For the molecule `C#C[C@]1(O)CC[C@H]2[C@@H]3CCc4cc(O)ccc4[C@H]3CC[C@@]21C`, the AC50 in [1] was 372 nM (active). Further, the outcome in test [2], in test [3], in [4], in test [5], in test [6] and in test [7] was inactive. Also, the molecule was called inactive in [8], in test [9], in test [10], in test [11], in test [12] and in test [13]. Moreover, the molecule was classed as inactive in test [14], in test [15], in [16], in [17], in test [18] and in test [19].
Regarding `CCCCCCCCCCCCN1CCOCC1`, the AC50 in test [1] is 304 nM (active).
Regarding `COC(=O)c1ccc(C(=O)OC)cc1`, the result in test [2], in test [3], in test [4], in test [5], in test [6] and in test [7] was inactive. Also, the molecule was classed as inactive in [8], in test [10], in test [11], in test [12], in [13] and in test [14]. The molecule was classed as inactive in [15], in test [16], in [17], in [18] and in [19]. Further, the AC50 in test [9] is 65.1 µM (active).
Consider `CCCCCC(=O)O[C@]1(C(C)=O)CC[C@H]2[C@@H]3CCC4=CC(=O)CC[C@]4(C)[C@H]3CC[C@@]21C`, for which, in test [1], the concentration at half-maximal activity (AC50) is 4560 nM (active).
Take `CC(=O)c1ccc2ccccc2c1`: the result in [1] was inactive.
For the molecule `COc1ccc2[nH]cc(CCNC(C)=O)c2c1`, the AC50 in test [1] is 20000 nM (active).
